Only some compounds are listed: those with a hit (about 2.8% of all), similar ones and a draw of the others.
POLK inh: blocks human DNA polymerase kappa activity; purified Pol kappa, fluorescent DNA synthesis assay, 10 min; AID 588579; Potency, µM (doses to about 107 µM), most hits filed as inhibitors; 0.53% of 400,000 active; Q9UBT6
Target sequence (Q9UBT6 whole entry, looked up): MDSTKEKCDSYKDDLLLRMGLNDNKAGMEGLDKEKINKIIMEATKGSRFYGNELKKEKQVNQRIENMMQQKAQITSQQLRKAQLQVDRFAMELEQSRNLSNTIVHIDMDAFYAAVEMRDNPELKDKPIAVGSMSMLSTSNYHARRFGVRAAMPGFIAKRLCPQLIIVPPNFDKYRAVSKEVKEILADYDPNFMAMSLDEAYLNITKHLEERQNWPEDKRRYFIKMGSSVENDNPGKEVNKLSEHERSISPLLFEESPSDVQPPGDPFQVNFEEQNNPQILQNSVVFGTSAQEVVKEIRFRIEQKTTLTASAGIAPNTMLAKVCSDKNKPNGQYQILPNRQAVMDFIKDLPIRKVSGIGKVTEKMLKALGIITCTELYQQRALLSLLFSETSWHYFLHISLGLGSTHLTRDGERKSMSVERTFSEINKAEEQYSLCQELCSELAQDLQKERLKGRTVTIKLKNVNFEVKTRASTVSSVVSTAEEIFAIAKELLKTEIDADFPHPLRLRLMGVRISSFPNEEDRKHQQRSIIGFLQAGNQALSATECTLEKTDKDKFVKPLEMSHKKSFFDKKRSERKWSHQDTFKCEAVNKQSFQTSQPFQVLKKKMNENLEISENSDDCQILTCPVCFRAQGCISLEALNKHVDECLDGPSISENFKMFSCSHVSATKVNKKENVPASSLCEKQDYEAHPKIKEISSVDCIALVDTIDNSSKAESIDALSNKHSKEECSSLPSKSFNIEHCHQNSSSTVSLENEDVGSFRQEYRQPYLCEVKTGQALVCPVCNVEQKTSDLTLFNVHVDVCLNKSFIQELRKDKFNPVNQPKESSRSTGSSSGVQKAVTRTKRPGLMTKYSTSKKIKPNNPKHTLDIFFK
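Kinetic fluorescence screen: compound preincubated 15 min RT with 10 nM enzyme; 50 nM substrate (final) initiates; reads at 0/10 min.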
WRN inhibitor: inhibitors of human WRN helicase; Q14191; WRN helicase unwinding, fluorescent forked duplex, kinetic; Potency, µM (top dose mostly 114 µM), actives largely listed as inhibitors; 0.46% of 360,000 active; also: nearly all actives have a fitted effect of over 55% in size
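Screening of the MLSMR collection measured strand separation of a quenched forked DNA duplex (100 nM) by 20 nM WRN with 2 mM ATP, all final. Compounds were preincubated with enzyme 15 min at room temperature.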
POLB inh: inhibitors of human DNA polymerase beta; P06746; Pol beta primer extension/strand displacement, fluorescence kinetic; 1.3% of 340,000 active; Potency, µM (highest dose often 114 µM), usual class: inhibitors
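Enzyme-only controls used 10 nM Pol beta; buffer lacking enzyme served as negative control. Compound preincubated 15 min, then 50 nM substrate added; 0 and 10 min reads at room temperature.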
PI5P4Ka inh: inhibitors of human PI5P4K alpha; max response, %; PI5P4Kalpha enzyme, ADP-Glo luminescence, 60 min; hits give low values; 1.2% of 330,000 active; AID 652105; active = max response of -50% or lower; inconclusive = between -30% and -50%; inactive = -30% or higher; also: value at the top dose of about 77 µM
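Single end-point luminescence (ADP-Glo) quantified ADP from PI5P4Kalpha turnover; ATP 5 microM final, 1 h at RT, 0.1% CHAPS and 0.28 mM EGTA in HEPES pH 7.4.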
Pol eta inh: DNA polymerase eta (human) inhibition; AID 588591; Potency, µM (titrated, usually from 114 µM), hits mostly inhibitors; 1.2% of 390,000 active; Q9Y253; recombinant Pol eta, fluorescent DNA replication assay
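Fluorescent replication assay: 50 nM final substrate added after a 15 min room-temperature compound preincubation with 10 nM enzyme. Signal taken at 0 min and again at 10 min.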
POLI inh: inhibitors of human DNA polymerase iota | Pol iota fluorescent replication assay, 10 min | Potency, µM (titrated, usually from 115 µM), hits mostly inhibitors | 1% of 390,000 active | AID 588590
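Fluorescent replication assay read twice, at 0 min and 10 min after adding 50 nM (final) substrate. Enzyme (10 nM) and compounds were first incubated 15 min at room temperature; enzyme-free buffer wells were negative controls.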
Of the large screens only hits and unclear results are named; the others gave an inactive call. Unless noted, calls follow the shape of the dose curve; as a rule, active = well fitted curve in the direction sought with a large enough effect; inconclusive = small, poorly fitted or top-dose-only effect, or another doubt; inactive = no such curve, though single readings can be large; an effect the other way counts as inactive or inconclusive.

CCN1CCN(C(c2cccs2)C(C)NC(=O)C(=O)N2CCCCC2)CC1 (stereo unspecified)	none
O=C(NN=Cc1cc(Br)c(O)c(Br)c1)c1ccccc1NS(=O)(=O)c1cccs1	PI5P4Ka inh -67.0, Pol eta inh inconclusive (no result: POLB inh)
NNc1nc2sc3c(c2c(=O)n1Cc1ccccc1)CCC3	POLK inh inconclusive, POLB inh inconclusive, PI5P4Ka inh -74.3, POLI inh inconclusive
Cc1ccc(-c2nnc3ccc(SCC(=O)c4ccccc4)nn23)cc1	none (no result: WRN inhibitor, POLB inh, PI5P4Ka inh, Pol eta inh)
Nc1nnnn1/N=C/c1ccccc1C(F)(F)F	PI5P4Ka inh -56
Cc1ncc(CO)c(/C=N/NC(=O)c2cc(O)c(O)c(O)c2)c1O	POLB inh 0.316µM (no result: POLK inh, WRN inhibitor, PI5P4Ka inh, Pol eta inh, POLI inh)
Cc1cc2nc(-c3ccc(C#N)cc3)c(Cc3cccc(F)c3)n2c(C)c1Br	none (no result: POLK inh, POLB inh, Pol eta inh, POLI inh)
O=S(=O)(NCC(O)COCc1ccco1)c1cccs1 (stereo unspecified)	POLK inh 35µM, WRN inhibitor inconclusive, POLB inh 22µM, PI5P4Ka inh inconclusive, Pol eta inh 20µM, POLI inh 22µM
CC(=O)c1ccc2c(c1)C1C=CCC1C(c1ccncc1)N2 (stereo unspecified)	POLB inh inconclusive, Pol eta inh inconclusive, POLI inh 32µM
O=c1c2c(nc3c(-c4ccc(Cl)cc4)c[nH]n13)CCC2	POLB inh 89.1µM
CN(CC(=O)Nc1ccc(Cl)cc1F)C1=NS(=O)(=O)c2ccccc21	none (no result: POLB inh)
CCCOc1ccc(CNC(=O)c2cc3oc4ccccc4c3n2C)cc1	none (no result: WRN inhibitor, PI5P4Ka inh, Pol eta inh)
CC1=C(C(=O)N2CCOCC2)CC(CC(=O)NCC2CCCCC2)C(=O)N1Cc1ccccc1 (stereo unspecified)	none (no result: POLK inh, POLB inh, POLI inh)
Cc1ccc(-n2nc(-c3ccco3)cc2C(=O)O)cc1	POLK inh inconclusive, WRN inhibitor 44.7µM, POLB inh inconclusive, PI5P4Ka inh -51.5, Pol eta inh 14.1µM, POLI inh 17.8µM
Cc1cc(=O)n2[nH]c(-c3ccsc3-n3c(C)ccc3C)cc2n1	POLK inh 28µM, WRN inhibitor inconclusive, POLB inh inconclusive, PI5P4Ka inh -86, Pol eta inh 7.9µM, POLI inh 7.9µM
O=C(CSc1nnc(-c2ccc(Cl)cc2)o1)N1CCN(c2ccccc2)CC1	POLB inh 31.6µM (no result: POLK inh, WRN inhibitor, PI5P4Ka inh, Pol eta inh, POLI inh)
CCOc1ccccc1CNC(=O)CCn1cccn1	none (no result: WRN inhibitor, PI5P4Ka inh)
Cc1ccc(-n2ncc(C(=O)NCCc3ccsc3)c2C2CCN(C(=O)OC(C)(C)C)CC2)cc1C	none (no result: WRN inhibitor, PI5P4Ka inh)
COc1cccc(NC(=O)Cn2nnc(C(=O)Nc3ccccc3)c2N)c1	none (no result: PI5P4Ka inh)
Cc1nc(SCC(=O)c2ccc(F)cc2)n[nH]1	PI5P4Ka inh -74
Cc1nnc(C)n1/N=C/c1cc(Br)cc(Br)c1O	WRN inhibitor inconclusive, PI5P4Ka inh -50.2
COc1ccc(OC)c(NC(=O)c2nnn(CC(=O)Nc3ccc4c(c3)OCO4)c2N)c1	POLB inh inconclusive, Pol eta inh 16µM
COc1cccc(-c2nc(C(N)=O)c3c(n2)n(-c2ccc4c(c2)OCO4)c(=O)n3C)c1OC	none (no result: WRN inhibitor, PI5P4Ka inh)
NNc1nc(C(F)(F)F)nc2ccccc12	none
Cn1c(=O)cc(Nc2ccccc2)[nH]c1=O	none
COc1ccc2ccccc2c1C(=O)/C=C\c1ccoc1	POLB inh 44.7µM, PI5P4Ka inh -53.0, Pol eta inh inconclusive, POLI inh inconclusive
CSc1nc2sc3c(c2c(=O)n1-c1ccc(C)cc1)CCCC3	none (no result: WRN inhibitor, PI5P4Ka inh)
CCCCN(CC)C(=O)c1cc2c(=O)n3ccccc3nc2n1C	POLB inh 44.7µM (no result: WRN inhibitor, PI5P4Ka inh)
COc1cc2c(cc1OC)n(CC(=O)Nc1ccc(C)cc1C)c(=O)n1nc(-c3ccccc3)nc21	none (no result: WRN inhibitor, PI5P4Ka inh)
Cc1ccnc(N/C=C(\C#N)c2nc(-c3cccc(Br)c3)cs2)c1	POLB inh 35µM, POLI inh inconclusive (no result: PI5P4Ka inh)
O=S(=O)(O)c1cc(O)c2c(N=Nc3ccc(Nc4ccccc4)c4c(S(=O)(=O)O)cccc34)cc(S(=O)(=O)O)cc2c1	POLK inh 3.2µM (no result: WRN inhibitor, POLB inh, PI5P4Ka inh, Pol eta inh, POLI inh)
CCOc1ccc(-c2cc(NC(=O)c3ccccc3)c(C(=O)OC)s2)cc1	none (no result: WRN inhibitor, PI5P4Ka inh)
CCc1sc(-c2cc3cccc(OC)c3oc2=O)nc1-c1ccccc1	none (no result: WRN inhibitor, POLB inh, PI5P4Ka inh, Pol eta inh)
CCn1c2c(c(=O)n3ncc(C(=O)Nc4ccc(F)cc4Cl)c13)CN(Cc1ccc(OC)cc1)CC2	none (no result: WRN inhibitor, PI5P4Ka inh)
CC(=O)C1=C(c2ccccc2)NC(=O)NC1c1ccc2c(c1)OCO2 (stereo unspecified)	none
